# According to PubChem BioAssay (NCATS):
# Records with an inconclusive call do not appear. Entries that show only a call come without a potency. Active and inactive are the calls of the source. Calls come from the whole dose curve; as a rule, active = well fitted curve in the direction sought with a large enough effect; inconclusive = small, poorly fitted or top-dose-only effect, or another doubt; inactive = no such curve, though single readings can be large; an effect the other way counts as inactive or inconclusive. Where a SMILES comes first, the peptide text is derived from it.
# Experiments:
# [1] = Primary qHTS for inhibitors of nuclear receptor binding SET domain protein 2 (NSD2) in an isogenic RCH-ACV NSD2 p.E1099K mutant (9B) (AID 1645876)
# [2] = Primary qHTS for inhibitors of nuclear receptor binding SET domain protein 2 (NSD2) in an RCH-ACV wild type WT cells (2C) (AID 1645877)
# Note: nearly all actives have a fitted effect of over 70% in size.
SMILES,Potency [1],Potency [2],outcome [1],outcome [2]
C=C1CCC2(OC1)OC1CC3C4CC=C5CC(O)CC(O[C@@H]6OC[C@@H](O)[C@H](O)[C@H]6O)C5(C)C4CCC3(C)C1(O)C2C (some centres undefined),inactive,inactive,,
COc1cc(/C=C/C(=O)OC[C@H]2O[C@H](O[C@]3(CO)O[C@H](CO)[C@@H](O)[C@@H]3O)[C@H](O)[C@@H](O)[C@@H]2O)cc(OC)c1O,inactive,inactive,,
Cc1cc(C)cc(NC(=O)Cc2ccc(OC(C)(C)C(=O)O)cc2)c1,inactive,inactive,,
COC1CCCC/C(C)=C/C2C=C(C)C(C)C3C(CC(C)C)NC(=O)C23C(=O)C1 (centres undefined),inactive,inactive,,
C[C@@H]1O[C@@H](O[C@H]2[C@H](O[C@H]3CO[C@@H](O[C@H]4CC[C@@]5(C)C(CC[C@]6(C)C5CC[C@]57OC[C@@]8(CC[C@](C)(CO)CC85)[C@H](O)C[C@]76C)C4(C)C)[C@H](O[C@@H]4O[C@H](CO)[C@@H](O)[C@H](O)[C@H]4O)[C@H]3O)O[C@H](CO)[C@@H](O)[C@@H]2O)[C@H](O)[C@H](O)[C@H]1O (some centres undefined),,,inactive [at 9.23 µM],inactive [at 9.23 µM]
CC1NC(=O)CNC(=O)C(C(C)C)NC(=O)C2CCCN2C(=O)C(C(C)C)NC(=O)C(Cc2c[nH]c3ccccc23)NC1=O (centres undefined) (cyclo(GAWVPV); configuration not given here),inactive,inactive,,
CC(=O)OCC1=C[C@H](O)[C@@H]2C(C(=O)O)=CO[C@@H](O[C@@H]3O[C@H](CO)[C@@H](O)[C@H](O)[C@H]3O)[C@H]12,inactive,inactive,,
